Source: PubChem
Shown are actives, neighbours in structure and some others; about 4.2% of the full set was active somewhere.
esBAF inh: Bmi1 luciferase reporter increase in mESCs, primary screen, esBAF inhibitor project, mouse ES cells, Bmi1 luciferase knock-in, single point; reporter increase, % at 12.5 µM; 2% of 350,000 active; 24 h; 100% = twice the neutral-well signal; in the data active = activation above about 40%; inconclusive = no clear call, values can overlap the other calls;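 note: 0% = median of the plate's neutral control wells and 100% = double that signal; a rise in the Bmi1 reporter signal indicates esBAF inhibition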
MITF TRPM1 HTS: activators of MITF-driven TRPM1 promoter reporter, primary screen, cell-based, SK-MEL-5, luciferase, single point; activation, % at 12.5 µM; SK-MEL-5 TRPM1-promoter luciferase, 24 h; % of positive control, neutral wells = 0; 0.75% of 300,000 active; AID 588334, 2011;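 active = mean activation of at least 80% with every replicate also reaching 80%; inconclusive = mean reaches 80% but some replicate falls short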;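 note: 0% = neutral control wells and 100% = parthenolide positive control wells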
GAA850 FXN act: FXN promoter activators, primary screen, cell-based, luciferase luminescence, HEK293 lucGAA850; HEK293 lucGAA850 FXN promoter luciferase reporter, 24 h; percent of 10 µM SAHA response; activation, % at 6 µM; 0.56% of 360,000 active; AID 540364, 2011;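 active = activation above the average of all compounds screened plus 3 SD, cutoff fixed separately per campaign, cut at about 7.5% in these data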;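 note: 0% = DMSO wells and 100% = 10 µM SAHA wells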
AHR act: AHR activators, primary screen, cell-based, luminescence, luciferase reporter, human | Aryl hydrocarbon receptor (Homo sapiens), P35869 | activation, % at 5 µM | 2.5% of 320,000 active | AID 2796, 2010 | AHR-responsive luciferase reporter cells; in the data active = activation above about 47%;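 note: 0% = vehicle wells and 100% = reference agonist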
Target sequence (P35869 whole entry, looked up): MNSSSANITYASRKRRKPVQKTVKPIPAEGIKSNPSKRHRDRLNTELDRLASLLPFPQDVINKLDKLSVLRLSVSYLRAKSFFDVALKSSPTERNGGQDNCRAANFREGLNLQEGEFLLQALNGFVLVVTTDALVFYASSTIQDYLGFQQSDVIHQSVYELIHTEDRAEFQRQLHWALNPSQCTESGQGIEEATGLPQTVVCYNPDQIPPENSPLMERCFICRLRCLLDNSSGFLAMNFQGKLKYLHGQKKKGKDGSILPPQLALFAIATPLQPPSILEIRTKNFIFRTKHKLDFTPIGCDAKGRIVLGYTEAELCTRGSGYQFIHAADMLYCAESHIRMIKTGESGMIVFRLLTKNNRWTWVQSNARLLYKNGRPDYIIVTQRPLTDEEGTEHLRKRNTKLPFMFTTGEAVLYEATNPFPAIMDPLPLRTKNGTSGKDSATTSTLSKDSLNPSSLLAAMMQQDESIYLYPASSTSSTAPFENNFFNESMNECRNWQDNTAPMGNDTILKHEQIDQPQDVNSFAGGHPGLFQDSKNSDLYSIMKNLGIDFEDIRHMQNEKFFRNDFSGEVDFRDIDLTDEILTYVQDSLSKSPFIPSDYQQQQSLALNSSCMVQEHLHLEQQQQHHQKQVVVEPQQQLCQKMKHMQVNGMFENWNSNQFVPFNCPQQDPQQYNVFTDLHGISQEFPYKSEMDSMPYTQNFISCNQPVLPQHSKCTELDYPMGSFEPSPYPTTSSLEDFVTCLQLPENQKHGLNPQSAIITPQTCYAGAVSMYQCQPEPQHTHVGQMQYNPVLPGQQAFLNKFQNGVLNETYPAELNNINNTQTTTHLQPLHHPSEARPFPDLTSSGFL
Wnt bcat act: Wnt/beta-catenin pathway activators, primary screen, cell-based, plate reader, single point; Wnt/beta-catenin reporter cell assay, activator; activation, % at 9.35 µM; 1.2% of 300,000 active; in the data active = activation above about 30%, passing the limit was not always enough; inconclusive = no clear call, values can overlap the other calls;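 note: 0% = neutral control wells and 100% = positive control wells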
* hit, by the source's call; ? = inconclusive; / = no result shown.

SMILES	esBAF inh	MITF TRPM1 HTS	GAA850 FXN act	AHR act	Wnt bcat act
CCc1ccc(NC(=O)Nc2ccon2)cc1	44.0*	59.1	3.8	10.8	17.2
Cc1csc(NC(=O)COc2ccc3c(c2)CCC3)n1	63.7*	78.3	1.9	18.3	20.4
COc1ccccc1C(=O)OCCc1ccccc1	78.4*	141.2*	4.7	/	-2.4
O=C(COc1ccc(Cl)cc1Cl)Nc1ccccc1F	/	/	2.9	-1.7	44.6*
O=C(Nc1ccc2c(c1)C(=O)OC2)c1ccc(Cl)cc1Cl	52.8*	74.9	1.9	1.4	10.6
O=C(C1CCOCC1)N1C[C@@H]2[C@H](c3ccccc31)[C@@H](CO)N2C(=O)Nc1cccc(F)c1	-3.4	/	/	/	/
O=C(/C=C/c1ccccc1O)c1ccc(Cl)cc1	/	2.2	1.0	66.0*	20.2
CCS(=O)(=O)NCC[C@@H]1CC[C@@H](NC(=O)Nc2ccccc2)[C@H](CO)O1	-2.7	/	/	/	/
O=C(Nc1ccc(F)cc1F)Nc1csc2ccccc12	/	/	1.3	50.9*	16.4
Cc1c(/C=N/NC(=O)c2cc(C(C)(C)C)[nH]n2)c2ccccc2n1C	-9.6	/	0.8	73.3*	1.0
CCCNC(=O)N1C[C@H](C)[C@H](OC)CN(C)C(=O)c2ccc(NS(C)(=O)=O)cc2OC[C@@H]1C	-3.9	/	/	/	/
C[C@H](O)C#Cc1cnc2c(c1)C(=O)N([C@H](C)CO)C[C@@H](C)[C@H](CN(C)C(=O)Nc1ccc(F)cc1)O2	-0.8	/	/	/	/
CCOc1ccccc1NC(=O)c1cccc(NC(=O)C2CCCC2)c1	3.6	/	-1.7	59.9*	0.6
COCC(=O)N(C)C[C@@H]1Oc2cc(-c3ccc(C#N)cc3)ccc2S(=O)(=O)N([C@H](C)CO)C[C@H]1C	5.4	/	/	/	/
CN1CCN(C(=O)C[C@H]2C[C@H]3c4cc(NC(=O)Nc5ccccc5F)ccc4O[C@H]3[C@@H](CO)O2)CC1	4.7	/	/	/	/
Cc1cccc(N=C2NC(=O)S/C2=C\c2ccco2)c1	/	-1.7	1.2	67.6*	-1.3
Nc1sc(-c2ccccc2)cc1C(=O)NCCc1ccc(Cl)cc1	/	/	/	/	-2.5
COc1ccc(C(=O)Nc2nc(CC(=O)NCc3c(F)cccc3F)cs2)cc1	?	/	2.5	/	?
COc1ccc(C(=O)Nc2ccccc2C(=O)Nc2ccncc2)cc1	/	61.7	3.2	60.9*	12.4
O=C(Nc1nc2c(F)cc(F)cc2s1)c1ccco1	0.8	/	1.9	12.5	45.5*
N/C(=N\OC(=O)c1ccco1)c1cccc(Br)c1	8.1	55.5	6.5	4.0	50.3*
Cc1ccc(S(=O)(=O)N(C)C[C@@H]2OCCCC[C@@H](C)Oc3ccc(NC(=O)Nc4ccc5c(c4)OCO5)cc3C(=O)N([C@H](C)CO)C[C@@H]2C)cc1	14.1	/	/	/	/
O=C(/C=C1\NCC2c3ccccc3CCN2C1=O)c1ccccc1 (configuration not stated)	48.8*	/	1.3	62.2*	/
CCCCCC(=O)NNC(=O)Nc1ccccc1	/	-9.4	1.6	2.2	/
COCC#Cc1ccc([C@@H]2[C@@H](C#N)N(C(=O)NC3CCCC3)[C@@H]2CO)cc1	-0.7	/	/	/	/
SMILES	esBAF inh	MITF TRPM1 HTS	GAA850 FXN act	AHR act	Wnt bcat act
COc1ccc(N=Nc2c(C)[nH]c3ccccc23)cc1	13.1	22.2	4.8	41.5	13.1
Cc1ccc(F)cc1NCC(=O)Nc1ccc(Br)cc1	/	30.4	1.4	72.0*	0.2
O=C(Nc1ccc(Cc2ccc(NC(=O)Nc3cccnc3)cc2)cc1)Nc1cccnc1	56.0*	/	0.0	/	-1.8
Cc1noc(C)c1S(=O)(=O)Nc1ccc2c(c1)C(=O)N([C@H](C)CO)C[C@@H](C)[C@@H](CN(C)C)OCCCC[C@@H](C)O2	4.9	/	/	/	/
N#Cc1ccc(CO/N=C/c2ccccc2)cc1	5.6	2.4	0.3	-2.4	-4.6
Cc1noc(N)c1C(=O)Nc1ccc(F)c(Cl)c1	-0.4	11.0	2.8	40.8	2.4
O=C(C[C@H]1C=C[C@@H](NC(=O)Nc2cccc(F)c2)[C@@H](CO)O1)NCC1CC1	0.0	/	/	/	/
N#Cc1ccc(OCC(=O)Nc2nc(-c3cccnc3)cs2)cc1	-2.3	-16.7	0.9	48.6*	-0.8
C[C@@H]1CCCCO[C@H](CN(C)C(=O)Nc2ccc3c(c2)OCO3)[C@@H](C)CN([C@H](C)CO)C(=O)c2cc(NS(C)(=O)=O)ccc2O1	2.9	/	/	/	/
CC(C)NC(=O)Nc1ccc2c(c1)CC(=O)N([C@H](C)CO)C[C@H](C)[C@@H](CN(C)Cc1ccc(Oc3ccccc3)cc1)O2	-2.9	/	/	/	/
Cc1ccc(-c2csc3nc(CN(C)Cc4ccccc4)[nH]c(=O)c23)cc1	-0.3	4.7	-1.0	6.6	-1.7
COc1ccc(OCc2cc(C(=O)NCC3CCOCC3)no2)c(Cl)c1	54.7*	31.4	5.7	2.6	13.7
COc1cccc(/C(N)=N/OC(=O)Cc2ccccc2[N+](=O)[O-])c1	/	20.3	1.6	60.5*	-3.4
CCOC(=O)c1ccc(-n2ccnc2)c(NC(=O)c2ccc(Cl)cc2)c1	/	-0.5	1.0	53.4*	-0.5
COc1cccc(-c2nc3ccc([N+](=O)[O-])cc3o2)c1	/	54.4	1.2	18.6	12.0
Cc1ccc(S(=O)(=O)NNC(=O)c2cc3cc4ccccc4nc3s2)cc1	0.7	-12.8	-1.0	14.6	10.5
COc1ccc(OC)c(N=CC2=C(O)CC(C)(C)CC2=O)c1	2.4	1.0	4.0	6.8	/
Cn1c(Nc2ccccc2)nc2ccccc21	35.7	22.7	2.9	1.8	3.7
C=C(C)c1sc(-c2ccc(Cl)cc2)nc1C	49.5*	74.0	0.0	19.6	25.4
COc1ccc2cc3cc(C(=O)NCC4CCCO4)oc3nc2c1 (configuration not stated)	54.6*	44.0	-0.6	-1.0	-1.9
Cc1ccc(-c2cc(N)n(-c3ccccc3)n2)cc1	/	92.8*	4.5	4.2	/
CC(C)(C)c1csc(NC(=O)c2ccc3nccnc3c2)n1	/	114.4*	3.7	-1.5	/
COc1ccccc1-c1ccc(Nc2cccc(C(C)=O)c2)nn1	50.7*	73.4	3.5	-0.5	5.0
COc1ccc(CNC(=O)c2ccc3c(c2)N(C)CCS3)cc1	17.1	/	-0.7	37.0	-3.2
C[C@H]1CN([C@@H](C)CO)C(=O)c2cc(NS(C)(=O)=O)ccc2O[C@@H]1CN(C)S(=O)(=O)c1cccs1	-3.1	/	/	/	/
Cc1noc(C)c1S(=O)(=O)N(C)C[C@@H]1OCCCC[C@H](C)Oc2ccc(NS(C)(=O)=O)cc2C(=O)N([C@H](C)CO)C[C@@H]1C	9.9	/	/	/	/
C[C@H]1CN([C@@H](C)CO)C(=O)c2cccc(NC(=O)C3CC3)c2O[C@H]1CN(C)CC1CC1	-1.8	/	/	/	/
Cc1cc(OCCCn2ccnc2)cc(C)c1Cl	9.6	-0.4	0.6	41.4	-5.3
COc1cccc(-c2nc3ccc(C(=O)NC(C)Cc4cccnc4)cc3o2)c1 (configuration not stated)	54.3*	39.6	5.9	29.5	23.3
CN(C)CC(=O)Nc1ccc2c(c1)[C@@H]1C[C@@H](CC(=O)NCc3cc(F)ccc3F)O[C@@H](CO)[C@@H]1O2	2.3	/	/	/	/
